Source: PubChem
Only some compounds are listed: those with a hit (about 7.8% of all), similar ones and a draw of the others.
Luciferase inh: qHTS Assay for Inhibitors of Firefly Luciferase; Luciferin 4-monooxygenase (Photinus pyralis), P08659; purified firefly luciferase, luminescence, 8 min; Potency, µM (series often up to 57.1 µM), for the others: top-dose activity change, negative = inhibition, most hits filed as inhibitors; actives 2.2% (n = 72,000); AID 411, 2009; further: on the % scale 0 is the no-effect control and ±100 the full control effect; nearly all actives have a fitted effect of over 40% in size
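qHTS concentration-response profiling: light output of P. pyralis luciferase with luciferin and 10 uM ATP, imidazole buffer pH 7.2. Read by luminescence after 8-min room-temperature incubation.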
HEK293 cAMP ctrl: qHTS Assay for Agonists of the Thyroid Stimulating Hormone Receptor: Activators of Intracellular cAMP Concentrations in Parental HEK 293 | parental HEK293 CNG cAMP sensor, membrane potential fluorescence | Potency, µM (doses to about 57.1 µM), inactives show at the highest dose activation, hits mostly activators | actives 2.5% (n = 73,000); further: % of control where 0% means no effect; nearly all actives have a fitted effect of over 55% in size
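Parental HEK 293 cells stably expressing a modified CNG channel (no TSHR) report cAMP rise as membrane depolarization. Membrane potential dye with 100 uM RO 20-1724 was loaded for 60 min at room temperature, then compound added for 30 min; fluorescence read at 590 nm.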
15-hLO inh: qHTS Assay for Inhibitors of 15-hLO (15-human lipoxygenase). Polyunsaturated fatty acid lipoxygenase ALOX15 (Homo sapiens), P16050. purified 15hLO-1, xylenol orange hydroperoxide absorbance. Potency, µM (doses to about 57.1 µM), without a hit: at the top dose activity change, negative = inhibition, hits mostly inhibitors. actives 1.4% (n = 74,000). AID 887, 2007; further: on the % scale 0 is the no-effect control and ±100 the full control effect; nearly all actives have a fitted effect of over 55% in size
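Readout: Fe(III)-xylenol orange absorbance, 573-to-405 nm ratio as reaction progress. Enzyme 40 nM purified human 15hLO-1, substrate 50 uM arachidonic acid, 6 min RT after 15 min compound preincubation; Hepes pH 7.5 buffer with Triton X-100.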
Tau filament bind: qHTS Assay for Tau Filament Binding; recombinant tau filaments, thioflavin S fluorescence, 15 h; filaments grown with octadecylsulfate alongside compound; actives 2% (n = 71,000); Microtubule-associated protein tau (Homo sapiens), P10636; Potency, µM (doses to about 57.1 µM), for inactives: at the top dose activity change, negative = inhibition; AID 596, 2007;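 further: on the % scale 0 is the no-effect control and ±100 the full control effect; actives lower thioflavin S fluorescence by blocking filaments or displacing dye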
Target sequence (P10636 whole entry, looked up): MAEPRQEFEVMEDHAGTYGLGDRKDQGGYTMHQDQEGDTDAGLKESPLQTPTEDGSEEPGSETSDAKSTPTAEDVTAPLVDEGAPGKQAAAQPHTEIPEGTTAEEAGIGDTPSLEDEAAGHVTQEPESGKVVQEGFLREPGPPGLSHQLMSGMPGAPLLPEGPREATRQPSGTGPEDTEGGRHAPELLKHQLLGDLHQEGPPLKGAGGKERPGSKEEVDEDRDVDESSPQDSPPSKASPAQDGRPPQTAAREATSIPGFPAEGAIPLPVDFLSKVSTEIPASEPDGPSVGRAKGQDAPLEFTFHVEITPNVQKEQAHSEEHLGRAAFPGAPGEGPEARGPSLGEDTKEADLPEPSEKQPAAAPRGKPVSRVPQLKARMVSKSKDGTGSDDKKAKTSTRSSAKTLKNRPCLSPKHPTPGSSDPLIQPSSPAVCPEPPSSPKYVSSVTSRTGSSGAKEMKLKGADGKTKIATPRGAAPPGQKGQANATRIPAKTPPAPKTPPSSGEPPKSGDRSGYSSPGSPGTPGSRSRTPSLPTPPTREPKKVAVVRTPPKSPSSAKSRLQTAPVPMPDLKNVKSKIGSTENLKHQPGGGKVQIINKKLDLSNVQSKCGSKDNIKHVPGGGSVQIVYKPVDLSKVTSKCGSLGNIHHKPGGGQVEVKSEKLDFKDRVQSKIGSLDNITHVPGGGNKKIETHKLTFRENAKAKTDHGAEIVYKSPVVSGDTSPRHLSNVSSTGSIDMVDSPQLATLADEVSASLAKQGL
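His-tagged recombinant human tau (exons 2, 3, 10; 1 uM final) fibrillized with 30 uM sodium octadecylsulfate, 15 h at 37 C, in pH 7.4 HEPES buffer with 10 uM thioflavine S and 5 mM DTT. Reduced ThS fluorescence (450/510 nm) marks activity.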
TSHR ag: qHTS Assay for Agonists of the Thyroid Stimulating Hormone Receptor | actives 0.48% (n = 73,000) | Potency, µM (series often up to 57.1 µM), for the others: at the top dose activation, hits mostly activators | HEK293-CNG-TSHR cells (CNG channel as cAMP sensor), membrane potential dye, cAMP | Thyrotropin receptor (Homo sapiens), P16473 | AID 926, 2007; active means well fitted activation curve with a large enough effect in the main read-out, with a control signal flat, not every such curve was filed as active; inconclusive means small, poorly fitted or top-dose-only effect, or a change in a side signal; inactive means no such curve, though single readings can be large or run the other way; % of control where 0% means no effect;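 further: the control signal comes from parental cells without the receptor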
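HEK 293 cells stably expressing TSHR and a cAMP-gated CNG channel; parental CNG-only cells as counterscreen. Cells preloaded 60 min with membrane potential dye plus 100 uM RO 20-1724, then compound 30 min; fluorescence read at 590 nm.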
Bst PK mod: Pyruvate Kinase; Potency, µM; actives 1.2% (n = 51,000); purified pyruvate kinase, luminescence ATP production; ribose 5-phosphate activator present at AC10; in the data active means potency below about 11 µM; inconclusive means mostly about 12 µM to 25 µM;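 the screen sought inhibitors and activators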;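 further: scaled between full activation by ribose 5 phosphate and full inhibition by luteolin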
* hit, by the source's call; i = inactive; ? = inconclusive; / = no result given; [ ] = dose if it differs, or a comment. Unless noted, the call rests on the fitted dose curve; in most records, active means well fitted curve in the direction sought with a large enough effect; inconclusive means small, poorly fitted or top-dose-only effect, or another doubt; inactive means no such curve, though single readings can be large; an effect the other way counts as inactive or inconclusive. Potency means the concentration at half of the fitted maximal effect.

SMILES	Luciferase inh	HEK293 cAMP ctrl	15-hLO inh	Tau filament bind	TSHR ag	Bst PK mod
OCC1OC(n2cnc3c(Cl)nc(Cl)nc32)C(O)C1O (stereo not drawn)	/	/	-4%	/	/	/
COc1ccc(CNc2cc(-c3ccccc3C)ncn2)c(OC)c1	-4%[2.29 µM]	16µM*	7%	6%	?	/
Cc1cc(C)n(-c2nnc(C)n2/N=C/c2ccccc2OCc2ccccc2Cl)n1	1%	1.3µM*	-10%[11.4 µM]	22%[11.4 µM]	?	/
Cc1cnc(CNc2cc(-c3ccccc3CN(C)C)ncn2)cn1	1%[2.29 µM]	?	-19%	-20%	?	/
O=C(Nc1ccc2ccccc2c1)c1cccnc1	13µM*	0%	0%	20%	-11%	/
CN=c1scc(C)n1/N=C/c1ccc(O)cc1	13µM*	-2%	-20%	?	4%	6.8*
CCC1(C)Cc2nc3sc(C(=O)O)c(N)c3cc2CO1 (stereo not drawn)	-3%	4%	?	17%	/	>57
N#Cc1cc2c(nc1SCc1nc3ccccc3[nH]1)CCC2	4µM*	?	16µM*	32µM*	?	6*
CN(C)CCCN1c2ccc(O)cc2Sc2ccc(Cl)cc21	1%[11.4 µM]	-7%[11.4 µM]	-13%[11.4 µM]	3.2µM*	1%[11.4 µM]	/
CC[C@](N)(CCC(=O)O)C(=O)O	1%	2%	-23%[25.6 µM]	-15%	4%	/
CCOC(=O)C1CCN(S(=O)(=O)c2cc(Br)cc3c2N(C(=O)C2CC2)CC3)CC1	2%	?	-3%	4%	?	>57
COc1ccccc1CNc1cc(-c2ccccc2C)ncn1	1%[2.29 µM]	16µM*	2%	9%	?	/
Cc1cccc(C)c1NC(=O)CSc1nnc(-c2ccoc2C)n1C	-1%	10%	3%	-1%	0%	>11
Cn1c(=O)c2c(nc(NCCc3ccccc3)n2Cc2ccc(F)cc2)n(C)c1=O	0%	10%	-22%	40%	/	/
COc1ccc(S(=O)(=O)Nc2ccc3c(c2)OCO3)cc1OC	-4%	5%	-3%	25µM*	14%	>57
Cc1ccc2oc(-c3ccc(NC(=O)CC(C)C)cc3)nc2c1	?	19%	1%	59%	2%	/
Cc1ccc(NC(=O)NC2=N/C(=C(/C#N)C(=O)N3CCCC3)c3ccccc32)cc1	-3%	-42%	3%	5µM*	?	?
CCc1c(C)c2ccc(OCC(=O)OC(C)C)c(C)c2oc1=O	2%	25µM*	-4%	320%	?	>57
c1ccc(-c2nnc3sc(-c4ccncc4)nn23)cc1	1%	-6%	-7%	-9%	-1%	/
O=C(NCCc1c[nH]c2ccccc12)c1ccc(S(=O)(=O)NCc2ccco2)cc1	-3%	-25%	-14%	-19%	-12%	>57
Cc1ccc([N+](=O)[O-])c(N)c1	/	13%	-2%	3%	4%	/
CCNc1ncc2nc(CCc3ccccc3)c(=O)n(C)c2n1	-12%[11.4 µM]	?	25µM*	418%	?	/
CCOC(=O)c1c2c(n3ccccc13)C(=O)c1ccccc1C2=O	2%[11.4 µM]	-9%[11.4 µM]	1%[11.4 µM]	-25%[11.4 µM]	-12%[11.4 µM]	/
Cc1ccc(NC(=O)Nc2ccc3c(c2)N(C)C(=O)CS3)nc1	-2%	8%	-15%	18%	4%	/
C1=C(c2ccccc2)CCN(c2ncnc3nc[nH]c23)C1	0%	2%	25µM*	-5%	11%	/
SMILES	Luciferase inh	HEK293 cAMP ctrl	15-hLO inh	Tau filament bind	TSHR ag	Bst PK mod
O=C(CCN1CCN(c2ccc(Cl)cc2)CC1)Nc1ccccc1F	3%	25µM*	-20%	-4%	?	>57
COCCn1cnnc1SCC(=O)c1ccc(S(=O)(=O)N2CCCC2)cc1	2%	-1%	-8%	-20%	13%	>57
O=C1CCCC/C1=C\Nc1ccc(O)cc1	-3%	3%	20µM*	-17%	3%	>11
CNCC[C@H](Oc1ccccc1C)c1ccccc1	-1%	11%	?	-10%	20%	/
CCCCC[C@H](O)/C=C\[C@@H]1[C@H](O)CC(=O)[C@@H]1CCCCCCC(=O)O	3%[25.5 µM]	0.0025µM*	4%[25.6 µM]	-2%[25.6 µM]	?	/
Cc1cccc(CNc2nc(-c3cccc(NS(C)(=O)=O)c3)nc3ccccc23)c1	-1%[2.29 µM]	?	-19%	40%	?	/
CCOc1ccc(C2C=C(c3ccc(C)cc3)Nc3nnnn32)cc1 (stereo not drawn)	1%	18%	-14%	492%	20%	>57
CCOc1cccc(OCCCNCCCOC)c1	2%	5%	-10%	-3%	4%	/
CCOc1cccc(C2c3c(oc4cc(C)c(C)cc4c3=O)C(=O)N2CCCN(C)C)c1 (stereo not drawn)	1%	-1%	11%	13µM*	5%	/
Cc1ccc(C2=Nc3ccccc3S[C@@H](c3cccc([N+](=O)[O-])c3)C2)cc1	-2%[11.4 µM]	10%[11.4 µM]	5%[11.4 µM]	-15%[11.4 µM]	-1%[11.4 µM]	/
COc1ccc(-c2nc3cnc(N4CCN(C)CC4)nc3n(Cc3ccc(F)cc3)c2=O)cc1	0%[11.4 µM]	6%	6%	88%	/	/
COc1ccccc1N1CCN(C[C@@H](O)COc2cccc3ccccc23)CC1	3%	-33%	?	?	?	/
CN1CCc2c(sc3c2c(=O)n(-c2ccccc2)c2nncn32)C1	3%	?	?	-10%	?	>57
O=c1c(-c2cccs2)nc2cnc(Oc3ccccc3)nc2n1C1CC1	1%[11.4 µM]	-12%	-27%	43%	-22%	/
CC(=O)Nc1ccc(-c2nc3ccc(Cl)cc3[nH]2)cc1	/	/	-3%[25.6 µM]	/	/	/
CC(=O)OCCC(C)CCC=C(C)C (stereo not drawn)	/	/	10µM*	/	/	/
c1ccc(-c2noc(CSc3nnc(Cc4cccs4)n3-c3ccccc3)n2)cc1	2%	25µM*	-11%	27%	?	>57
Cc1ccc(CSC(N)=Nc2ccccc2)cc1C	-1%[11.4 µM]	4%[11.4 µM]	1%[11.4 µM]	-1%[11.4 µM]	10%[11.4 µM]	/
CCN1C(=O)[C@H]2[C@H]3[C@H](O)[C@H](O)C/C(=N/OC[C@@H](O)COCc4ccco4)[C@H]3CC[C@@H]2C1=O	1%[11.4 µM]	4%[11.4 µM]	-2%[11.4 µM]	/	-6%[11.4 µM]	/
CC(C)c1ccccc1S(=O)c1ccccc1C(C)(C)O (stereo not drawn)	0%[11.4 µM]	4%[11.4 µM]	3%[11.4 µM]	-2%[11.4 µM]	2%[11.4 µM]	/
CC(C)c1ccc2oc(-c3ccc(NC(=O)c4ncn[nH]4)cc3)nc2c1	10µM*	-10%	?	347%	-4%	i
COc1ccc(N2CSC3=C(C#N)C(c4ccc(OC)c(OC)c4)CC(=O)N3C2)c(OC)c1 (stereo not drawn)	-27%	-3%	4µM*	20µM*	-1%	/
